SMILES strings stand for the structures. Among all 340,000 compounds or so, about 12,000 (3.5%) were called active. Inconclusive results (about 18%) are left out. The entries come from a sample that favours actives as a whole. Unmarked numbers belong to inactive results. The call rests on the fitted dose curve; in most records, active means well fitted inhibition curve with a large enough effect; inconclusive means small, poorly fitted or top-dose-only effect, or another doubt; inactive means no such curve, though single readings can be large or run the other way.
On the % scale 0 is the no-effect control and ±100 the full control effect; potency means the concentration at half of the fitted maximal effect.

The assay can be described thus: qHTS Assay for Inhibitors of Hepatitis C Virus (HCV). The note with it: Huh7.5.1 HCVcc-Cre infection, luciferase reporter, 44 h; series mostly up to 41.8 µM; activity change, negative = inhibition: at the top concentration. The gist of the method: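 Infectious HCV cell culture screen: compound-treated cells (1,000/well, pre-plated 4 h) are infected with HCVcc-Cre at roughly 0.5 moi and grown 44 h. Infection is quantified by luciferase signal after 15 min substrate incubation at room temperature.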
Turning to `CCOc1ncccc1C(=O)Nc1ccc(S(=O)(=O)Nc2nc(C)cc(C)n2)cc1`, the “activity change, negative = inhibition” value is 9.65%.
For `CC(C)OCCCNc1ncnc2c1[nH]c1ccc(F)cc12`, the Potency is 12.6 µM (active).
For the molecule `CC[C@]12c3[nH]c4ccc(Cl)cc4c3CCN1C(=O)[C@@H](CC(=O)NCCN1CCOCC1)C[C@@H]2C(=O)N1CCN(C(=O)C2CC2)CC1`, the “activity change, negative = inhibition” value is 17.4%.
For `COc1ccc(NC(=O)N2CCC3(CC2)OCCO3)c(OC)c1`, the “activity change, negative = inhibition” value is -0.519%.
For the molecule `COc1cccc(CC(=O)OCC(=O)NCc2ccc3c(c2)OCO3)c1`, the “activity change, negative = inhibition” value was 15.7%.
Regarding `CCC1([N+](=O)[O-])COC(c2ccc(C)cc2)OC1` (stereo unspecified), the “activity change, negative = inhibition” value is 3.04%.
As to `CC(OC(=O)c1ccc(S(=O)(=O)N2CCOCC2)cc1)c1ccccc1` (stereo unspecified), the “activity change, negative = inhibition” value was -17%.
Regarding `Cc1cccc(-c2nc(Nc3ccc(O)cc3)c3ccccc3n2)c1`, the Potency is 12.6 µM (active).
For the molecule `CCOC(=O)C(C)N(c1ccccc1Cl)S(C)(=O)=O` (stereo unspecified), the “activity change, negative = inhibition” value is 7.17%.
For `CCOc1ccc(C(C)NC(=O)CN2C(=O)NC3(CCCCC3)C2=O)cc1OCC` (stereo unspecified), the “activity change, negative = inhibition” value is -0.805%.
Same read-out and setting: next, `O=C(NCCCN1CCOCC1)c1ccc(N2CCCC2)c([N+](=O)[O-])c1`: 1.42%; `CC(C)CCn1c(CN(C)Cc2ccccc2)nc2c1c(=O)n(C)c(=O)n2C`: -26.5%; `COc1ccc(CNC(=O)COC(=O)C(CCSC)N2C(=O)c3ccccc3C2=O)cc1` (stereo unspecified): 4.01%.
Turning to `CCOC(=O)c1c(C)[nH]c(C)c1S(=O)(=O)N(C)CC(=O)Nc1ccccc1C`, the “activity change, negative = inhibition” value is 26.1%.
As to `CCOc1ccc(C(CC(=O)O)NC(=O)C23CC4CC(CC(C4)C2)C3)cc1OC` (stereo unspecified), the “activity change, negative = inhibition” value is 12%.
For `CCN(C(=O)CSc1cccc[n+]1[O-])c1ccccc1`, the “activity change, negative = inhibition” value is 1.01%.
In the case of `COc1ccc(S(=O)(=O)Nc2ccc3oc(C)c(C(C)=O)c3c2)cc1`, the Potency was 7.94 µM (active).
As for `CCc1ccccc1NC(=O)NCCN1CCCCC1`, the “activity change, negative = inhibition” value was -6.99%.
In the case of `O=C(NCc1ccc2c(c1)OCO2)c1cc([N+](=O)[O-])ccc1N1CCOCC1`, the “activity change, negative = inhibition” value was -18.5%.
Take `O=C1COc2ccc(C(=O)COC(=O)CCOc3ccccc3)cc2N1`: the “activity change, negative = inhibition” value is 35.1%.
Consider `NC(N)=N/N=C/c1ccc(OCc2ccc(Cl)cc2Cl)cc1`, for which the Potency is 11.2 µM (active).
Regarding `COc1cccc(CNS(=O)(=O)c2ccc3c(c2)CC(C)N3C(=O)C2CCC2)c1` (stereo unspecified), the Potency is 6.31 µM (active).
For `COc1ccc(CNC(=O)C(C)n2nc(C)c3c(C)n(-c4ccccc4)nc3c2=O)c(OC)c1` (stereo unspecified), the “activity change, negative = inhibition” value is -27.5%.
Same read-out and setting: under `O=C(CCCOc1ccccc1)NNC(=O)c1ccc(Cl)cc1` stands 22.7%; under `O=C(COC(=O)c1cnccn1)Nc1ccc(Cl)cc1C(F)(F)F`, 4.23%.
On to `c1ccc(-c2nc(NCc3ccco3)c3ccccc3n2)cc1`, for which the Potency was 10 µM (active).
As to `O=C(NC1CCCC1)C1CCN(C(=O)Nc2cccc(Cl)c2)CC1`, the “activity change, negative = inhibition” value is -10.4%.
In the case of `COC(=O)C1=C(C)Nc2ncnn2C1c1cccnc1` (stereo unspecified), the “activity change, negative = inhibition” value is 4.06%.
On the same count and under the same terms, next, `O=C(CSc1nc(=O)n2ccccc2n1)Nc1ccc2c(c1)OCCO2`: -17.4%; `Cc1ncoc1C(=O)NCCC(c1ccccc1)c1ccccc1`: -13.5%.
In the case of `CC(=O)c1cccc(-c2ccc(CN3C(CC(C)C)C(=O)N(Cc4cn(CC5CCCCC5)nn4)CCS3(=O)=O)cc2)c1` (stereo unspecified), the activity change, negative = inhibition was -21% [at 8.37 µM].
For `COc1ccc(Cl)cc1NC(=O)CN(C)C(=O)c1ccc2n[nH]nc2c1`, the “activity change, negative = inhibition” value was -1.24%.
For the molecule `Cc1noc(C)c1NC(=O)Nc1ccc2c(c1)C(=O)N([C@H](C)CO)C[C@H](C)[C@@H](CN(C)S(=O)(=O)c1cn(C)cn1)O2`, the “activity change, negative = inhibition” value is 12.7%.
Take `O=C1[C@@H](c2ccccc2)[C@@H](c2ccccc2)N1c1cccnc1`: the Potency is 5.01 µM (active).
`CN1CCc2ccccc2C1Cc1ccccc1NC(=O)c1sc2ccccc2c1Cl` (stereo unspecified): the Potency was 14.1 µM (active).
As for `Cc1ccc(C(=O)CSc2ccccc2C(=O)O)cc1`, the “activity change, negative = inhibition” value was 12.5%.
As for `Cc1ccc(S(=O)(=O)CCC(=O)OCC(=O)NCCc2ccc(S(N)(=O)=O)cc2)cc1`, the “activity change, negative = inhibition” value is 19.7%.
Same read-out and setting: under `O=C(NCc1ccc2c(c1)OCO2)c1c(-c2ccsc2)sc2ccccc12` stands 6.14%; under `COc1ccc(-c2cc(C(=O)Nc3ccccc3O)c3ccccc3n2)cc1`, -29%; under `Cc1nc2ccccc2c(=O)n1-c1ccc(F)c(NC(=O)c2cccs2)c1`, -0.715%.
As to `O=C(COC(=O)Cn1[nH]c(=O)c2ccccc2c1=O)Nc1ncc(Cl)cc1Cl`, the “activity change, negative = inhibition” value was 2.09%.
The same measure, in the same setting: next, `O=C(Nc1cc2c3c(c1)CC(=O)N3CCC2)c1ccccc1F`: -15%; `CCOC(=O)CCCCCC(=O)Nc1ccc2c(c1)CC(=O)N([C@@H](C)CO)C[C@H](C)[C@@H](CN(C)Cc1ccccc1)O2`: 0.684%.
With `O=C(CN1C(=O)NC(Cc2c[nH]c3ccccc23)C1=O)Nc1ccccc1C(F)(F)F` (stereo unspecified), the “activity change, negative = inhibition” value is 10.9%.
Take `COc1cccc(CNC(=O)CN2C(=O)NC(Cc3ccccc3)(c3ccccc3)C2=O)c1` (stereo unspecified): the “activity change, negative = inhibition” value is 6.36%.
Regarding `O=C(NCc1ccc(Cl)cc1)C(=O)NCC1CCCN1S(=O)(=O)c1cccs1` (stereo unspecified), the “activity change, negative = inhibition” value is -4.44%.
For the molecule `COc1cc2[nH]c(=S)n(Cc3ccc(F)cc3)c(=O)c2cc1OC`, the “activity change, negative = inhibition” value is -14.5%.
Same read-out and setting: next, `Cc1ccccc1NC(=O)NNC(=O)OC(C)(C)C`: 30%; `CN(C)C(=O)CCc1ccc2c3c([nH]c2c1)[C@]1(CCc2ccccc2)[C@@H](C(=O)N2CCCCC2)C[C@H](CC(=O)NCCC2=CCCCC2)C(=O)N1CC3`: 12.1%; `CC(C)(C)OC(=O)N[C@H](C(=O)OC(C)(C)C)c1ccc(Br)cc1`: -6.12%.
As for `CCn1ccnc1CN(C)C(=O)c1cc(COc2ccc(-n3cncn3)cc2)on1`, the “activity change, negative = inhibition” value was -21%.

The values above are taken from PubChem BioAssay AID651820 (National Center for Advancing Translational Sciences (NCATS), 2012).
